# From publication PMC7862700, “An all-to-all approach to the identification of sequence-specific readers for epigenetic DNA modifications on cytosine”
# Columns and labels:
# Assay in all cases: DAPPL (digital affinity profiling via proximity ligation, sequencing); 10 mM Tris-HCl pH 7.5, 50 mM NaCl, 1 mM DTT, 4% glycerol, room temperature, 30 min; GST-TFs on glutathione beads, 16-mer random dsDNA library, 0.1% formaldehyde crosslink after washing; high values mean tight binding
# FEV = biological target: T1, FEV (Homo sapiens, UniProt Q99581 1-238); details: protein: recombinant; tags: N-terminal GST; dsDNA, one strand shown
# T1 sequence: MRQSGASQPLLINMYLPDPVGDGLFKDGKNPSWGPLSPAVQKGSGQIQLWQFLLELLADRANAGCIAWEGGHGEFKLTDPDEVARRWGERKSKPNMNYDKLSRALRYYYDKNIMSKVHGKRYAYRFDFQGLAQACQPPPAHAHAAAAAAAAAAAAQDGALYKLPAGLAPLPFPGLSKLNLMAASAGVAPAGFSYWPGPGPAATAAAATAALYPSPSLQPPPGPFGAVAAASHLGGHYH
# Summary of the method: (§1)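 Binding signal is defined as a hexamer's read frequency for one factor over its frequency for the tag-only sample. To obtain reads, GST-fused human transcription factors were expressed in yeast, captured on glutathione beads, barcoded with DNA and pooled with that sample. Pools met 200 nmole of a 16-mer random double-stranded DNA library in Tris/NaCl/DTT/glycerol buffer for 30 min at room temperature before washing, 0.1% formaldehyde crosslinking, proximity ligation (BsaI/T4 ligase, 1 h, 37 °C), PCR and Illumina NextSeq500 sequencing.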
# ETV5 = ETV5 (Homo sapiens, UniProt P41161 1-510); details: protein: recombinant; tags: N-terminal GST; dsDNA, one strand shown
# Summary of the method: as §1
# HSF1 = HSF1 (Homo sapiens, UniProt Q00613 1-529); details: protein: recombinant; tags: N-terminal GST; chain copies: 3; dsDNA, one strand shown
# Summary of the method: as §1
# SPIC = biological target: T2, SPIC (Homo sapiens, UniProt Q8N5J4 1-248); details: protein: recombinant; tags: N-terminal GST; dsDNA, one strand shown
# T2 sequence: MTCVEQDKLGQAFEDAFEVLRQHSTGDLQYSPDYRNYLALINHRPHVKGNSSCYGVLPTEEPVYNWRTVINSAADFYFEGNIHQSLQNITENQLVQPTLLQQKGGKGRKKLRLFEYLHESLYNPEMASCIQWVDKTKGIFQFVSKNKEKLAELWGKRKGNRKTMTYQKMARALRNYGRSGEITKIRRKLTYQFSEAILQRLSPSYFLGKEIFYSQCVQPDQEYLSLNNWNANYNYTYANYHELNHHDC
# Summary of the method: as §1
# ELF4 = ELF4 (Homo sapiens, UniProt Q99607 1-663); details: protein: recombinant; tags: N-terminal GST; dsDNA, one strand shown
# Summary of the method: as §1
# ELK4 = biological target: T3, ELK4 (Homo sapiens, UniProt P28324-2 1-405); details: protein: recombinant; tags: N-terminal GST; dsDNA, one strand shown
# T3 sequence: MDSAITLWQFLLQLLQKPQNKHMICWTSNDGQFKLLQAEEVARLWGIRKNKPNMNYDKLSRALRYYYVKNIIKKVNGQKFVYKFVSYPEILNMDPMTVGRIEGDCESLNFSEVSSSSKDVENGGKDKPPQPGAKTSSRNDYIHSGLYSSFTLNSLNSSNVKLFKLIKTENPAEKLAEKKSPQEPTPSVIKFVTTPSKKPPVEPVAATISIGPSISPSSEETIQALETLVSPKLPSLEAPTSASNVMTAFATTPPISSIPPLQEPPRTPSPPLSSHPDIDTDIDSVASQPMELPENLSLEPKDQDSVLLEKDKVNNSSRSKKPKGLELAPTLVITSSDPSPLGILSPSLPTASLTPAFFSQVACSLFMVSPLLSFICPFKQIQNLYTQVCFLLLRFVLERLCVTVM
# Summary of the method: as §1
# ETV2 = biological target: T4, ETV2 (Homo sapiens, UniProt O00321 1-342); details: protein: recombinant; tags: N-terminal GST; dsDNA, one strand shown
# T4 sequence: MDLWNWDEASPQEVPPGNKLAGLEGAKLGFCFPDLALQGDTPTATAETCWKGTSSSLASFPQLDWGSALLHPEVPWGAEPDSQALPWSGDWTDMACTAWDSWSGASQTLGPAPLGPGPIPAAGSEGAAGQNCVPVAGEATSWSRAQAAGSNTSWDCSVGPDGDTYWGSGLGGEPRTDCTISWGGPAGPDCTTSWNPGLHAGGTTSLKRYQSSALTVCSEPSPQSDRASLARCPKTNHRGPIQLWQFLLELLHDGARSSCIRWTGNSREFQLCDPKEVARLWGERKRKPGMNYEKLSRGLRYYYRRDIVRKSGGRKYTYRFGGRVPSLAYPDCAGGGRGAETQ
# Summary of the method: as §1
# ELF3 = biological target: T5, ELF3 (Homo sapiens, UniProt P78545 1-371); details: protein: recombinant; tags: N-terminal GST; dsDNA, one strand shown
# T5 sequence: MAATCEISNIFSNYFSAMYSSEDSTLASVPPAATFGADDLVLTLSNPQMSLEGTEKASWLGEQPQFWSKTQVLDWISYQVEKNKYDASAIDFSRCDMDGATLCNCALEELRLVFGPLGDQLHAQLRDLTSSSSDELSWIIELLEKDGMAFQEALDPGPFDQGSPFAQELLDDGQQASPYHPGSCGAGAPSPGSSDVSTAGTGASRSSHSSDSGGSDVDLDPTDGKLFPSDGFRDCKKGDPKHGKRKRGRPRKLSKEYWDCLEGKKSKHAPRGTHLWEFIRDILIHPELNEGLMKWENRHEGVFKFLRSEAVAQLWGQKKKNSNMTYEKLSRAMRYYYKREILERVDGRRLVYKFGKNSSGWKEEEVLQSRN
# Summary of the method: as §1
# CRX = CRX (Homo sapiens, UniProt O43186 1-299); details: protein: recombinant; tags: N-terminal GST; dsDNA, one strand shown
# Summary of the method: as §1
# ETV1 = ETV1 (Homo sapiens, UniProt P50549 1-477); details: protein: recombinant; tags: N-terminal GST; dsDNA, one strand shown
# Summary of the method: as §1
# ERF = biological target: T6, ERF (Homo sapiens, UniProt P50548 1-548); details: protein: recombinant; tags: N-terminal GST; dsDNA, one strand shown
# T6 sequence: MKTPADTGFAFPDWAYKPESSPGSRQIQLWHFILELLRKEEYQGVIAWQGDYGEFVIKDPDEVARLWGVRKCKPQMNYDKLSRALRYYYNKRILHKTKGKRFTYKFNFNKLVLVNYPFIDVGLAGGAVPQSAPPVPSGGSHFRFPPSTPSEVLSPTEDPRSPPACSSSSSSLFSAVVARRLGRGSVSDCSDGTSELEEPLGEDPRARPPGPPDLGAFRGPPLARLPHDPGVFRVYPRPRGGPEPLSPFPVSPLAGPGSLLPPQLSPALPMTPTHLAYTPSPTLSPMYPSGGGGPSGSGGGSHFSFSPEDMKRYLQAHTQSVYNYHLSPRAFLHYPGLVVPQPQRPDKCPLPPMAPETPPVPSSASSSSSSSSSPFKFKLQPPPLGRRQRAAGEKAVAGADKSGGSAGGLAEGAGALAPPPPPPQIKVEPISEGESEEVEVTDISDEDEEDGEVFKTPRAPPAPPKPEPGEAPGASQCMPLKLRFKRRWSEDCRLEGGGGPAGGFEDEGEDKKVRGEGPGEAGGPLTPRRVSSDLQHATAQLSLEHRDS
# Summary of the method: as §1
# ETV3L = biological target: T7, ETV3L (Homo sapiens, UniProt Q6ZN32 1-361); details: protein: recombinant; tags: N-terminal GST; dsDNA, one strand shown
# T7 sequence: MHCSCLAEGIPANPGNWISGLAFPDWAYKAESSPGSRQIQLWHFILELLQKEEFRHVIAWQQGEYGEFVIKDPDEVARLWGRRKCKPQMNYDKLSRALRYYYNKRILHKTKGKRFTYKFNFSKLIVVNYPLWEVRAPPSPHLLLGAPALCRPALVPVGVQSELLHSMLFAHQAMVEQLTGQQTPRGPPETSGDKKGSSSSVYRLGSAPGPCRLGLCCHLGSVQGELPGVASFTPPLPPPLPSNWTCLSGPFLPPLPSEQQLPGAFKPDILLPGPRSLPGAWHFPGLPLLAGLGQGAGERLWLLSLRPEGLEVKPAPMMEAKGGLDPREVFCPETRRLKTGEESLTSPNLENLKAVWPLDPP
# Summary of the method: as §1
# ETS2 = biological target: T8, ETS2 (Homo sapiens, UniProt P15036 1-469); details: protein: recombinant; tags: N-terminal GST; dsDNA, one strand shown
# T8 sequence: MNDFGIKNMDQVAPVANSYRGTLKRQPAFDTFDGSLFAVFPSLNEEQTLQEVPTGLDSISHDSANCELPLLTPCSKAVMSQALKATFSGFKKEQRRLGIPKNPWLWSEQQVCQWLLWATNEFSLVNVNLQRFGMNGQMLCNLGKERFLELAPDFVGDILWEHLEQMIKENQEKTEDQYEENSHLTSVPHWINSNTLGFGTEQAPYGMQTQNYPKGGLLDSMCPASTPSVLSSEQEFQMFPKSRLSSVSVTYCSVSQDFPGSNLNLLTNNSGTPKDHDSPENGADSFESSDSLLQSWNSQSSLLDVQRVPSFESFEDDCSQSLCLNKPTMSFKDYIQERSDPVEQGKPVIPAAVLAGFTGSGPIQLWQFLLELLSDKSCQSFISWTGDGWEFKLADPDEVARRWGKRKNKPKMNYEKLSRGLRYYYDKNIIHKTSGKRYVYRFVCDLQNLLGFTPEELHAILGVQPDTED
# Summary of the method: as §1
# SPDEF = biological target: T9, SPDEF (Homo sapiens, UniProt O95238 1-335); details: protein: recombinant; tags: N-terminal GST; dsDNA, one strand shown
# T9 sequence: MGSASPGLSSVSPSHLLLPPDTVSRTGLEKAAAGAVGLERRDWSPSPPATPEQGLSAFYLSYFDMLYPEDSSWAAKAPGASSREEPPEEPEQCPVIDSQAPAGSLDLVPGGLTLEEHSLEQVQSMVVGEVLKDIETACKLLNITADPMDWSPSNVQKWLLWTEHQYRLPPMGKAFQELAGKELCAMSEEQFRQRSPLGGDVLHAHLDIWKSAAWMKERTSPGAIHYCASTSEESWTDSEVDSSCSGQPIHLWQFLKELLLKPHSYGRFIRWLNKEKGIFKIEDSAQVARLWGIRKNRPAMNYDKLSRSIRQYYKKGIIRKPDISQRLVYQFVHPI
# Summary of the method: as §1
# ETV7 = biological target: T10, ETV7 (Homo sapiens, UniProt Q9Y603 1-341); details: protein: recombinant; tags: N-terminal GST; dsDNA, one strand shown
# T10 sequence: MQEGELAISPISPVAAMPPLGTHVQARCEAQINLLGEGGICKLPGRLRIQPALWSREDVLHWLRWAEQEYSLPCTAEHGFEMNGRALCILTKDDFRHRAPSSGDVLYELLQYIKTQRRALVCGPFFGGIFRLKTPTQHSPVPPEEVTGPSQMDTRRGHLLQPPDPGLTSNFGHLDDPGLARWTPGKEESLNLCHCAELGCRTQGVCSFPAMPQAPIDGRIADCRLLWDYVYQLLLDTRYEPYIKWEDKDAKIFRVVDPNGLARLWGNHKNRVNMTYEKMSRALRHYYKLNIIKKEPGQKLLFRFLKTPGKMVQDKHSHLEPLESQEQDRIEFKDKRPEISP
# Summary of the method: as §1
# ELF5 = biological target: T11, ELF5 (Homo sapiens, UniProt Q9UKW6-2 1-255); details: protein: recombinant; tags: N-terminal GST; dsDNA, one strand shown
# T11 sequence: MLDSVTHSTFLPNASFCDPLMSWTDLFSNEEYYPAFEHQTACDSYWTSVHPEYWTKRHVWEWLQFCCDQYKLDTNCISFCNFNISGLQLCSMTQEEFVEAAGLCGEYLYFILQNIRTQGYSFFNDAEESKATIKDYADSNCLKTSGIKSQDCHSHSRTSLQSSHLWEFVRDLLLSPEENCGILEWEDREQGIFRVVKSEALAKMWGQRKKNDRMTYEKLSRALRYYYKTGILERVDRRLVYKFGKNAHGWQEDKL
# Summary of the method: as §1
# ETV3 = biological target: T12, ETV3 (Homo sapiens, UniProt P41162-2 1-143); details: protein: recombinant; tags: N-terminal GST; dsDNA, one strand shown
# T12 sequence: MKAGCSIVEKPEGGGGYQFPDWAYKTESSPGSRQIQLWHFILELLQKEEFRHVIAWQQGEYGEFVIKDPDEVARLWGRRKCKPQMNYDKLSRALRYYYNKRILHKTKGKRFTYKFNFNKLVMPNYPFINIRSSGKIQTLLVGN
# Summary of the method: as §1
# ETV6 = ETV6 (Homo sapiens, UniProt P41212 1-452); details: protein: recombinant; tags: N-terminal GST; dsDNA, one strand shown
# Summary of the method: as §1
# Chain of ELF4 (Q99607 whole entry): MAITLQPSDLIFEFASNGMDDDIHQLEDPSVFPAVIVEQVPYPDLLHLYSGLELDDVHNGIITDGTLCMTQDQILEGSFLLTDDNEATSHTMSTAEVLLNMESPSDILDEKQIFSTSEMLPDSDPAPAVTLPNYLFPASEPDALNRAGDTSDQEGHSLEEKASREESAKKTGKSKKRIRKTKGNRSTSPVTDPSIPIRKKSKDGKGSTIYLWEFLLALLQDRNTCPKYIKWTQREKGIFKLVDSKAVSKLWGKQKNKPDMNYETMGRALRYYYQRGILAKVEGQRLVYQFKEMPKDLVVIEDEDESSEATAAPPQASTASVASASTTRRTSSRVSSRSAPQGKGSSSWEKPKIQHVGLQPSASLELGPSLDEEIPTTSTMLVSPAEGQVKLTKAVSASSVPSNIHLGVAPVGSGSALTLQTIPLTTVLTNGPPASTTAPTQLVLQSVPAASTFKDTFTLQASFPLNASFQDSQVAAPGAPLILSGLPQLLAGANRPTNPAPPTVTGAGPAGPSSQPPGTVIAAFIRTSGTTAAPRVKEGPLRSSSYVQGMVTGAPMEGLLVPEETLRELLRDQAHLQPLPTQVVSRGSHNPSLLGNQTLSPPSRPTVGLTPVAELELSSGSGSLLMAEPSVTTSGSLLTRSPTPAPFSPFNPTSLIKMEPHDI
# Chain of ETV6 (P41212 whole entry): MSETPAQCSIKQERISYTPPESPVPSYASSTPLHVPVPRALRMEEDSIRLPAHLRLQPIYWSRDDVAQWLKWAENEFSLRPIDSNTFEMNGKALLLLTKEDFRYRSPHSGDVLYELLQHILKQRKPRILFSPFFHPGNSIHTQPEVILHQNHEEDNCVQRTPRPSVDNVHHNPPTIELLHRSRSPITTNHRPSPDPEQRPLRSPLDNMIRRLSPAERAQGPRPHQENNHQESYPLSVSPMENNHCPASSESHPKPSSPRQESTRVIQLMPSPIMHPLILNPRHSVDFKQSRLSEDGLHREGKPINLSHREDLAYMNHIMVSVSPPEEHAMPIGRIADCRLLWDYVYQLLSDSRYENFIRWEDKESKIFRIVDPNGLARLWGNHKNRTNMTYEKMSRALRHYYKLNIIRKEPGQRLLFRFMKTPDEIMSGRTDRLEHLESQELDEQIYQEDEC
# Chain of ETV5 (P41161 whole entry): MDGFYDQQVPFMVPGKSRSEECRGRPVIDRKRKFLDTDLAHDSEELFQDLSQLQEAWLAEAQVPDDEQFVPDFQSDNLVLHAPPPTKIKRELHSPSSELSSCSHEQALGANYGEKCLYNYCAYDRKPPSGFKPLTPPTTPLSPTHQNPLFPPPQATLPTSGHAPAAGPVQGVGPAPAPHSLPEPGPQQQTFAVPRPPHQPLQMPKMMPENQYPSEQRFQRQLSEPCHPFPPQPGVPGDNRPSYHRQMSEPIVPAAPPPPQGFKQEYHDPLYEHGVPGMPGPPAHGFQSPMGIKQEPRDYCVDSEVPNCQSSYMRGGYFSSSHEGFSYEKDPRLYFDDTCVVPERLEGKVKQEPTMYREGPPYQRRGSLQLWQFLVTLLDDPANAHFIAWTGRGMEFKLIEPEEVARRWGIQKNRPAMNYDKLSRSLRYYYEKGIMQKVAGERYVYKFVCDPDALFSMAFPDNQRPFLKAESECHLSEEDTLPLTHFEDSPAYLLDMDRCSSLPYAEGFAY
# Chain of HSF1 (Q00613 whole entry): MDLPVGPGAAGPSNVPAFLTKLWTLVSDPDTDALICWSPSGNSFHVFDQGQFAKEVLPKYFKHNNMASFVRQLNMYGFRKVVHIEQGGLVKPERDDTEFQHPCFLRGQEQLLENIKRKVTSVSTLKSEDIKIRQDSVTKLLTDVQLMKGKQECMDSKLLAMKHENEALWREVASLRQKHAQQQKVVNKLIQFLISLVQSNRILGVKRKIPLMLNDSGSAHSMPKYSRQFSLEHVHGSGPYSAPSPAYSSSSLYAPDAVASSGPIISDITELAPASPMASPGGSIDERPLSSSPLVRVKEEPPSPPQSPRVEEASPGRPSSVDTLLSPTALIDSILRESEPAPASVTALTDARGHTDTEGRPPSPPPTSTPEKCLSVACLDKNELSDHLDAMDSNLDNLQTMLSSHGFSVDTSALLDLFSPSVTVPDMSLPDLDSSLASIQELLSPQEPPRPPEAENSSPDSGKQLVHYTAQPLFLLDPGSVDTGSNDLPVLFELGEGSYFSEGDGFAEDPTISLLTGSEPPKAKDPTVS
# Chain of CRX (O43186 whole entry): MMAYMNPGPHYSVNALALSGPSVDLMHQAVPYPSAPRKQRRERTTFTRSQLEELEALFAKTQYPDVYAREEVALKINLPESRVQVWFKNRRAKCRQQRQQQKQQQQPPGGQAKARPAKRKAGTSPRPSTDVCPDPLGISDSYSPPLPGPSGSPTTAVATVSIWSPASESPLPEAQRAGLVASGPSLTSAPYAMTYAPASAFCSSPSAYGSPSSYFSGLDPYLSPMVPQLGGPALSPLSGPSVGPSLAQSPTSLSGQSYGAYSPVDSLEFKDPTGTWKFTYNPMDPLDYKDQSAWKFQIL
# Chain of ETV1 (P50549 whole entry): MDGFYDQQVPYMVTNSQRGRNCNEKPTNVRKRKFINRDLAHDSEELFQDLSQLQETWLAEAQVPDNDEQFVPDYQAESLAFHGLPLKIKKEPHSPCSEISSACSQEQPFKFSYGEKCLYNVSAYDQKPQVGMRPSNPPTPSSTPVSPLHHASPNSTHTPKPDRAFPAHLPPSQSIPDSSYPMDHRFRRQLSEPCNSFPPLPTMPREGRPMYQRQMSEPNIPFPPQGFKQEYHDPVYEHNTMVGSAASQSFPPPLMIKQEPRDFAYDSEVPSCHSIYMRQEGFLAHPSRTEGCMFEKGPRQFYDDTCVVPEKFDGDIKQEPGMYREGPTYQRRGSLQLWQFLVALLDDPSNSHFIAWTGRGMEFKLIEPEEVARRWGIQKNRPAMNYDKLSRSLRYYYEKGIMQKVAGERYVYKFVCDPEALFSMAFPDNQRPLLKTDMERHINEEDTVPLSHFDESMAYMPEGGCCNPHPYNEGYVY
sequence,measurement,setting,value
GTACTT,binding signal,FEV,"2.21 fold enrichment (6-mer frequency, TF over GST control)"
same,binding signal,ETV5,"1.95 fold enrichment (6-mer frequency, TF over GST control)"
same,binding signal,HSF1,"1.35 fold enrichment (6-mer frequency, TF over GST control)"
same,binding signal,SPIC,"1.86 fold enrichment (6-mer frequency, TF over GST control)"
same,binding signal,ELF4,"1.86 fold enrichment (6-mer frequency, TF over GST control)"
same,binding signal,ELK4,"1.78 fold enrichment (6-mer frequency, TF over GST control)"
same,binding signal,ETV2,"1.88 fold enrichment (6-mer frequency, TF over GST control)"
same,binding signal,ELF3,"2.04 fold enrichment (6-mer frequency, TF over GST control)"
same,binding signal,CRX,"1.6 fold enrichment (6-mer frequency, TF over GST control)"
same,binding signal,ETV1,"2.05 fold enrichment (6-mer frequency, TF over GST control)"
same,binding signal,ERF,"1.64 fold enrichment (6-mer frequency, TF over GST control)"
same,binding signal,ETV3L,"1.87 fold enrichment (6-mer frequency, TF over GST control)"
same,binding signal,ETS2,"2.02 fold enrichment (6-mer frequency, TF over GST control)"
same,binding signal,SPDEF,"2.57 fold enrichment (6-mer frequency, TF over GST control)"
same,binding signal,ETV7,"2.11 fold enrichment (6-mer frequency, TF over GST control)"
same,binding signal,ELF5,"2.51 fold enrichment (6-mer frequency, TF over GST control)"
same,binding signal,ETV3,"1.97 fold enrichment (6-mer frequency, TF over GST control)"
same,binding signal,ETV6,"2.47 fold enrichment (6-mer frequency, TF over GST control)"
